Compound activity deposited in PubChem BioAssay by The Scripps Research Institute Molecular Screening Center.
A selection: hits, their analogues and other compounds. The true share with any hit is near 2.8%.
KLK7 zymogen act – proKLK7 (human) activation, primary screen | P49862 | 0.9% of 370,000 active | purified proKLK7, EDANS-DABCYL substrate fluorescence; 100% is mature enzyme control, 0% vehicle | activation, % at 7 µM;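 active = activation above the mean of all tested compounds plus 3 SD, computed per campaign excluding outliers beyond control limits, cut at about 13% in these data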
Target sequence (P49862 whole entry, looked up): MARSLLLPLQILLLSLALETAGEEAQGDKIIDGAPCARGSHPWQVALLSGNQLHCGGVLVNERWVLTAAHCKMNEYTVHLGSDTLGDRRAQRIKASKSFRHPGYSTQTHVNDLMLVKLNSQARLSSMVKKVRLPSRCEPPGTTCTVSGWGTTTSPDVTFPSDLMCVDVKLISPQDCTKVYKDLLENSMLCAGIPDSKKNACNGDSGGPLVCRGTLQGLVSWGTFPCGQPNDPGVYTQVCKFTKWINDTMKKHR
bovine MsrA act – activates bovine MsrA enzyme | activation, % at 10.6 µM | purified bovine MsrA, absorbance read-out | 0.3% of 360,000 active | AID 602163; in the data active = activation above about 7.5%
SMARCA2 activ – increases SMARCA2 function in MMTV reporter cells; activation, % at 9.1 µM; MG213 cells, MMTV-luciferase reporter, dexamethasone, overnight; 1% of 370,000 active; AID 652017; in the data active = activation above about 7.8%
MsrA inh – inhibitors of bovine MsrA; inhibition, % at 15.5 µM; 0.75% of 360,000 active; AID 651718; purified bovine MsrA, absorbance read-out; in the data active = inhibition above about 4.5%
KLK7 act conf – proKLK7 activation, confirmation. shares compounds with KLK7 zymogen act. purified proKLK7, EDANS-DABCYL substrate fluorescence; scaled: vehicle 0, mature enzyme 100. AID 686949. activation, % at 7 µM. 68% of 3,200 active;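 active = activation, as change over the incubation, above the mean of all tested compounds plus 3 SD, cut at about 13% in these data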
EDANS-DABCYL int – fluorescence interference counter-screen for KLK7 activators; 80% of 3,200 active; shares compounds with KLK7 zymogen act; activation, % at 7 µM; AID 686952; EDANS-DABCYL substrate fluorescence interference, no enzyme, 4 h; solvent 0%, active enzyme control 100%;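 active = activation above the all-compound mean plus 3 SD, ignoring values outside control-based bounds, cut at about 4.8% in these data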;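 note: value is the 4 h activation minus the activation read at time zero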
EDANS interf – optically interferes with EDANS-DABCYL fluorescence, kallikrein-7 activator counter-screen; EDANS-DABCYL peptide fluorescence interference, no enzyme; AID 720493; shares compounds with KLK7 zymogen act; EC50, µM; 20% of 250 active;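 active = compounds that raise the fluorescence signal in this interference counterscreen, with EC50 at or below 10 µM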;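 note: intact quenched peptide substrate alone read at 355 nm excitation and 520 nm emission; signal is fluorescence gain from T0 to T4 after four hours at room temperature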
Of the large screens only hits and unclear results are named; the others gave an inactive call (follow-up assays come after a bar, where shown).

N#Cc1c(C(F)(F)F)cc(=O)n2c1[nH]c1ccccc12	KLK7 zymogen act 52 | KLK7 act conf 64 | EDANS-DABCYL int 66
CC1CN(Cc2cc(=O)oc3cc(O)ccc23)CC(C)O1 (stereo not given)	KLK7 zymogen act 46 | KLK7 act conf 67 | EDANS-DABCYL int 67
O=C(Nc1nc2ccccc2[nH]1)c1cc2ccccc2o1	KLK7 zymogen act 16 | KLK7 act conf 44 | EDANS-DABCYL int 44
CN(C)c1ccccc1-c1cc(NC=O)c2ncc(-c3cccc(C(F)(F)F)c3)n2c1	KLK7 zymogen act 107 | KLK7 act conf 178 | EDANS-DABCYL int 144
CCc1cc2c(=O)c(-c3nc4ccccc4[nH]3)coc2c(CN2CCCCC2C)c1O (stereo not given)	none
O=c1ccc2ccc(O)cc2o1	KLK7 zymogen act 50.8 | KLK7 act conf 63.6 | EDANS-DABCYL int 69.8
C(=C\c1ccncc1)/c1ccccc1	none
CCCc1cc(=O)oc2c(CN3CCCC3)c(O)c(Cl)cc12	KLK7 zymogen act 70 | KLK7 act conf 64 | EDANS-DABCYL int 77
COC(=O)c1ccc(NCc2c(O)ccc(O)c2Br)cc1Cl	none
CC(=O)Oc1cc(OC(C)=O)c2c(C)cc(=O)oc2c1	KLK7 zymogen act 49.9 | KLK7 act conf 550.3 | EDANS-DABCYL int 533.8
Cc1ccc2nc3c(cc(C(=O)NCC4CCCO4)c(=N)n3CCCOC(C)C)c(=O)n2c1 (stereo not given)	KLK7 zymogen act 106.0 | KLK7 act conf 44.8 | EDANS-DABCYL int 44.1
NC(=O)CC1(c2ccccc2)CCCCC1	none
COc1ccc(OC)c(/C=C/C(=O)OCC(=O)N2C(C)CCCC2C)c1 (stereo not given)	KLK7 zymogen act 13 | KLK7 act conf 13 | EDANS-DABCYL int 15
CCC1CCCCN1Cc1c(O)ccc2c(=O)c(-c3ccccc3)coc12 (stereo not given)	KLK7 zymogen act 38 | KLK7 act conf 55 | EDANS-DABCYL int 33
CC(=O)Nc1cc(NC(C)=O)cc(-c2nc3ccccc3[nH]2)c1	none
COCCN(CCOC)c1cc(C)c(C#N)c2nc3ccccc3n12	KLK7 zymogen act 39 | KLK7 act conf 61 | EDANS-DABCYL int 50 | EDANS interf inactive
O=C(CN1C(=O)NC(c2ccc(F)cc2)C1=O)Nc1ccc2c(c1)OCCO2 (stereo not given)	none
COc1cc2c3nnc(-c4ccccc4)c-3cn(Cc3ccc(F)cc3)c2cc1OC	KLK7 zymogen act 28 | KLK7 act conf inactive | EDANS-DABCYL int inactive
COc1ccc(OC(=O)c2cccc([N+](=O)[O-])c2)c(C(=O)/C=C/c2cccs2)c1	KLK7 zymogen act 24.9 | KLK7 act conf 20.3 | EDANS-DABCYL int 14.9 | EDANS interf inactive
CCSc1n[nH]c2nc3c(c(=O)n12)C1(CCCC1)Cc1ccccc1-3	none
O=C1CN(C(=O)c2cccc(Br)c2)c2ccccc2N1	none
CCOC(=O)c1[nH]c2ccc(OC)cc2c1NC(=O)CCN1CCC(C)CC1	KLK7 zymogen act 21 (no result: bovine MsrA act) | KLK7 act conf inactive | EDANS-DABCYL int 6.8
CCCCCN1CCCCC(NC(=O)c2ccc(F)c(F)c2)C1=O (stereo not given)	none (no result: bovine MsrA act, MsrA inh)
CN(C(=O)c1ccco1)c1nc(-c2ccc(Cl)cc2)cs1	none
CN(C)S(=O)(=O)c1cccc(-c2cn3cccnc3n2)c1	KLK7 zymogen act 39 | KLK7 act conf 57 | EDANS-DABCYL int 62
COCCCn1c(C(=O)N2CC(C)OC(C)C2)cc2c(=O)n3cccc(C)c3nc21 (stereo not given)	none (no result: KLK7 zymogen act, SMARCA2 activ, MsrA inh)
CCCN(CC1CC1)C(=O)CSc1nnc(-c2ccncc2)n1-c1ccc(OC)cc1	none (no result: bovine MsrA act, MsrA inh)
COc1cc2c(cc1OC)CN(C1CCCN(Cc3cccc(C(C)=O)c3)C1)CC2 (stereo not given)	KLK7 zymogen act 23 | KLK7 act conf inactive | EDANS-DABCYL int 12
COc1c(F)c(F)c(C(=O)Nc2ccccc2N2CCN(C(C)=O)CC2)c(F)c1F	none
CC(=O)Nc1c(OC(C)=O)ccc2c(C)cc(=O)oc12	KLK7 zymogen act 175.2 | KLK7 act conf 489.4 | EDANS-DABCYL int 514.8
O=S(=O)(c1cccc(-c2cn3cccnc3n2)c1)N1CCOCC1	KLK7 zymogen act 30 | KLK7 act conf 71 | EDANS-DABCYL int 67
CCOC(=O)Cn1cc(CN2C(C(=O)OC)CN(Cc3ccc(F)cc3)CCS2(=O)=O)nn1 (stereo not given)	none (no result: bovine MsrA act, MsrA inh)
